Bioassay records: PubChem BioAssay, several laboratories
An excerpt weighted towards active compounds, which were near 22% of everything screened.
CYP2C19 activ: activators of human cytochrome P450 2C19; P33261; recombinant CYP2C19, luciferin-H EGE luminescence; active compounds read high; 0 = fully inhibited enzyme, 1 = untreated enzyme; 96,000 tested, under 10 active; activation factor at 5 µM; AID 1025;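 active means activation factor of at least 2 at 5 µM in the primary screen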
Target sequence (P33261 whole entry, looked up): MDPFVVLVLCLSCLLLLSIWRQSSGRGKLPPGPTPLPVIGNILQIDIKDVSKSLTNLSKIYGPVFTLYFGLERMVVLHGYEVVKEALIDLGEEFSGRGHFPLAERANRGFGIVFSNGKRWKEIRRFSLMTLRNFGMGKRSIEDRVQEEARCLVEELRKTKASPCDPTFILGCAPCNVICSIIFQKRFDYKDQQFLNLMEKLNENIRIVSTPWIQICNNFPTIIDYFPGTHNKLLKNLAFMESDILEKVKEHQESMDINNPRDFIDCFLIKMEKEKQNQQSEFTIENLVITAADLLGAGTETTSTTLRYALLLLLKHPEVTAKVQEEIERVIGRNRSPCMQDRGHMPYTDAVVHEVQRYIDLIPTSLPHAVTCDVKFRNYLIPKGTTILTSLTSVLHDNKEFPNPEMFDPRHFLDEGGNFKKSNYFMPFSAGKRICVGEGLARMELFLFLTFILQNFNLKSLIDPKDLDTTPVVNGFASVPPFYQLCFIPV
CYP2C9 activ: activators of human CYP2C9; recombinant CYP2C9, luciferin-H conversion, luminescence; active compounds read high; factor 1 = untreated enzyme, 0 = blocked; activation factor at 5 µM; actives 1.4% (n = 96,000);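 active means activation factor of 2 or more for CYP2C9 at a 5 µM dose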
Measles CPE: protection of cells from measles virus | Measles virus-infected cells, CPE protection, absorbance | protection (pct of control), % at 4 µM | actives 1.5% (n = 140,000) | AID 841; in the data active means protection mostly above about 24%, no sharp cut-off; inactive means mostly below about 26%
CYP2C19 inhib: human CYP2C19 inhibition; CYP2C19 Supersomes, luciferin-H EGE luminescence, 30 min; inhibition, % at 5 µM; actives 21% (n = 96,000); AID 778;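 active means CYP2C19 inhibition above a set limit at 5 µM in the primary screen, cut at about 50% in these data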
CYP2C9 inh: human CYP2C9 inhibition. CYP2C9 Supersomes, luciferin-H conversion, luminescence. actives 20% (n = 96,000). inhibition, % at 5 µM;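 active means blocking of liver enzyme CYP2C9 beyond about 50% at 5 µM, limit read from the data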
Of the large screens only hits and unclear results are named; the others gave an inactive call.

CCCn1c(=O)c2ccccc2n2c(Sc3nnnn3-c3ccccc3)nnc12	none
O=C(Nc1ccccc1)N(C1=NCCC1)c1ccc(OC(F)F)cc1	CYP2C19 inhib 50, CYP2C9 inh 79
Cc1ncsc1CCOC(=O)C12CC3CC(CC(C3)C1)C2	none
COc1ccc(CCNC(=O)CN(C)S(=O)(=O)c2cccc3nsnc23)cc1OC	none
Cc1csc(NC(=O)CSc2nc3sc(C)c(C)c3c(=O)[nH]2)n1	CYP2C9 inh 86
CCN(CC)c1ncnc2c1sc1nc(N3CCOCC3)c3c(c12)CCC3	none
COc1ccc(-n2nc(C(=O)NCC(=O)NCC3CCCO3)c3ccccc3c2=O)cc1Cl (stereo not drawn)	CYP2C9 inh 60
O=C(c1ccccc1F)N1CCN(S(=O)(=O)c2ccc3c(c2)OCCO3)CC1	CYP2C19 inhib 93
COc1ccc(C2CC(c3ccc(F)cc3)Nc3nc(N)nn32)cc1 (stereo not drawn)	none
C#CCN1C(=O)C(O)(CC(=O)c2cccc(OC)c2)c2ccccc21 (stereo not drawn)	none
CCc1ccc(NSc2ccccc2[N+](=O)[O-])cc1	CYP2C19 inhib 65
CC1=C(C(=O)OCC(C)C)C(c2ccccc2Cl)NC(=O)N1C (stereo not drawn)	CYP2C19 inhib 98, CYP2C9 inh 84
COCc1nnc(NS(=O)(=O)c2ccccc2)s1	none
COc1ccc(OC)c(S(=O)(=O)NC2CCCCC2)c1	none
CC(C)CC(=O)N1CCN(Cc2cccc(F)c2)CC1	CYP2C19 inhib 59
CCCS(=O)(=O)N1CCCC(C(=O)NCCN(CC)CC)C1 (stereo not drawn)	none
CCOC(=O)c1cc(C)sc1N1C(=O)C2C3C=CC(C3)C2C1=O (stereo not drawn)	none
COCCn1c(=NC(=O)/C=C/c2cccs2)sc2cc(NC(C)=O)ccc21	none (no result: CYP2C19 activ, CYP2C9 activ, CYP2C19 inhib, CYP2C9 inh)
Oc1cccc(Nc2nc(NCC3CCCO3)c3ccccc3n2)c1 (stereo not drawn)	CYP2C19 inhib 51, CYP2C9 inh 60
COc1ccc(NC(=O)CSc2nccc(C)n2)cc1	CYP2C19 inhib 51
O=C(Nc1nc2ccccc2n1Cc1ccccc1)c1ccco1	none
CCOC(=O)c1sc(NC(=O)CSc2nnnn2-c2ccccc2)c(C(=O)OCC)c1C	none
CCOC(=O)C(C(=O)Nc1cccc(C)c1)C1CCCCC1 (stereo not drawn)	CYP2C19 inhib 82, CYP2C9 inh 55
O=C(NCCc1c[nH]c2ccccc12)C1CCC(Cn2c(=S)[nH]c3ccccc3c2=O)CC1 (stereo not drawn)	CYP2C19 inhib 99.9, CYP2C9 inh 97.8
Cc1ccc2nsnc2c1NC(=O)c1cccc([N+](=O)[O-])c1	none (no result: CYP2C19 activ, CYP2C9 activ, CYP2C19 inhib, CYP2C9 inh)
COc1ccccc1NS(=O)(=O)c1cccs1	CYP2C9 activ 2.2, CYP2C19 inhib 81
COc1ccccc1CNC(=O)c1ccccc1OC	CYP2C9 activ 3.8, CYP2C19 inhib 77
CCOC(=O)c1[nH]c2ccccc2c1CCCN1C(=O)c2ccccc2C1=O	CYP2C19 inhib 78.7, CYP2C9 inh 85.9
O=c1cc2c(nn1Cc1ccc(Cl)cc1)-c1ccccc1CC2	CYP2C19 inhib 97, CYP2C9 inh 97
O=C(Nc1ccccc1)C1CCCCC1	none (no result: CYP2C19 activ, CYP2C9 activ, CYP2C19 inhib, CYP2C9 inh)
CCOC(=O)c1c(NC(=O)c2ccco2)sc2c1CCCCC2	CYP2C9 inh 78
Cn1cc[nH]c1=S	none (no result: CYP2C19 activ, CYP2C9 activ, CYP2C19 inhib, CYP2C9 inh)
O=C1CN(c2nc(-c3ccccc3)c3cc(Cl)ccc3n2)c2ccccc2N1	Measles CPE 40 (no result: CYP2C19 activ, CYP2C9 activ, CYP2C19 inhib, CYP2C9 inh)
COc1ccc(C(=S)NCS(=O)(=O)c2ccc(C)cc2)cc1	none (no result: CYP2C19 activ, CYP2C9 activ, CYP2C19 inhib, CYP2C9 inh)
N#C/C(C(=O)N1CCCCC1)=C1/N=C(N)c2ccccc21	none (no result: CYP2C19 activ, CYP2C9 activ, CYP2C19 inhib, CYP2C9 inh)
Cn1c(C(=O)N2CCC(C(=O)N3CCN(Cc4ccc5c(c4)OCO5)CC3)CC2)cc2sccc21	CYP2C19 inhib 51
C=CCn1c(SCC(N)=O)nc(C)cc1=O	none
Cc1ccc(-c2nc3sc4c(c3c(=O)n2N)CCCC4)cc1	CYP2C9 inh 58
CCOC(=O)c1[nH]c2ccc(F)cc2c1NC(=O)C(C)N1CCc2cc(OC)c(OC)cc2C1 (stereo not drawn)	CYP2C19 inhib 91, CYP2C9 inh 98
COc1ccccc1NC(=S)NCc1ccco1	CYP2C19 inhib 63.7
CCOc1ccccc1N(CC(=O)NCC1CCCO1)C(=O)CCC(=O)Nc1ccccn1 (stereo not drawn)	none
O=C(Nc1cccc(F)c1)c1ccccc1-c1ccccc1	none (no result: CYP2C19 activ, CYP2C9 activ, CYP2C19 inhib, CYP2C9 inh)
COC(=O)c1c(-c2ccccc2)csc1NC1=NS(=O)(=O)c2ccccc21	none (no result: CYP2C19 activ, CYP2C9 activ, CYP2C19 inhib, CYP2C9 inh)
Cc1ccc(NC(=O)c2sccc2SCc2cccc(C(F)(F)F)c2)cc1	CYP2C19 inhib 69.1, CYP2C9 inh 73.6
Clc1ccc(CSc2nccn2Cc2ccccc2)cc1	CYP2C19 inhib 93
c1nc2sc3c(c2c2nnnn12)CCC3	none
COc1ccc(N=Cc2c(O)[nH]c3ccccc23)cc1	Measles CPE 45.7
